In PubChem BioAssay (EPA / NIEHS):
The source made the active and inactive calls. The calls were made as follows: active = hit-call score of the fitted dose curve at least 0.9, where 1 is the maximum; inactive = score below 0.9.

How the values were obtained:
[1] = read-out: CFLAR gene, CFLAR (gene 8837); test: LTEA_HepaRG_CFLAR: Life Technologies and Expression Analysis (LTEA) Assay for CFLAR gene using HepaRG (AID 2283455); settings: mRNA level, 48 h; actives raise or lower the signal
Procedure, shortened: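 Differentiated HepaRG cells in serum-free induction medium were exposed 48 h in duplicate to eight half-log concentrations up to 100 uM in 0.5% DMSO; mRNA measured by TaqMan qRT-PCR, normalized to ACTB, GAPDH, POLR2A; bidirectional fitting versus DMSO.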

[2] = read-out: Forkhead box O1 (FOXO1), FOXO1 (gene 2308); test: LTEA_HepaRG_FOXO1: Life Technologies and Expression Analysis (LTEA) Assay for Forkhead box O1 (FOXO1) using HepaRG (AID 2283456); settings: mRNA level, 48 h; actives raise or lower the signal
Procedure, shortened: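 Differentiated HepaRG cells, in serum-free induction medium with 0.5% DMSO, exposed 48 h in duplicate to 8-point half-log series from 100 uM. FOXO1 mRNA measured by TaqMan qRT-PCR, normalized to ACTB, GAPDH, POLR2A; bidirectional fit versus DMSO.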

[3] = CEETOX_H295R_TESTO: CeeTox H295R High-throughput Steroidogenesis Assay for Testosterone (TESTO) (AID 2283457); settings: actives raise or lower the signal;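 as to AC50: cells exposed to chemicals for 48 h before medium collection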
Procedure, shortened: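 Readout: testosterone quantified by HPLC-MS/MS (C18, ESI positive) after MTBE liquid-liquid extraction of culture medium. Cells were H295R, 48 h chemical exposure per OECD 456 with modifications. Gain or loss of signal fitted relative to DMSO.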

[4] = read-out: growth arrest and DNA damage 45 (GADD45A), GADD45A (gene 1647); test: LTEA_HepaRG_GADD45A: Life Technologies and Expression Analysis (LTEA) Assay for growth arrest and DNA damage 45 (GADD45A) using HepaRG (AID 2283458); settings: mRNA level, 48 h; actives raise or lower the signal
Procedure, shortened: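 Differentiated HepaRG cells exposed 48 h in serum-free induction medium to 8 concentrations, top 100 uM in half-log steps, 0.5% DMSO. GADD45A mRNA quantified by qRT-PCR, normalized to ACTB, GAPDH and POLR2A; bidirectional fit versus DMSO.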

[5] = read-out: Forkhead box O3 (FOXO3), FOXO3 (gene 2309); test: LTEA_HepaRG_FOXO3: Life Technologies and Expression Analysis (LTEA) Assay for Forkhead box O3 (FOXO3) using HepaRG (AID 2283459); settings: mRNA level, 48 h; actives raise or lower the signal
Procedure, shortened: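 Differentiated human HepaRG cells, 48 h post-plating, exposed in duplicate for 48 h in serum-free induction medium; 8-point half-log series from 100 uM in 0.5% DMSO. FOXO3 mRNA by TaqMan qRT-PCR, normalized to ACTB/GAPDH/POLR2A; bidirectional fit versus DMSO.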

[6] = read-out: ABC Transporter (ABCB1), ABCB1 (gene 5243); test: LTEA_HepaRG_ABCB1: Life Technologies and Expression Analysis (LTEA) Assay for ABC Transporter (ABCB1) using HepaRG (AID 2283460); settings: mRNA level, 48 h; actives raise or lower the signal
Procedure, shortened: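 HepaRG cells exposed in duplicate for 48 h in serum-free induction medium to eight half-log concentrations up to 100 uM in 0.5% DMSO. ABCB1 mRNA quantified by qRT-PCR, normalised to ACTB, GAPDH and POLR2A; fitted bidirectionally versus DMSO.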

[7] = read-out: growth arrest and DNA damage 45 (GADD45B), GADD45B (gene 4616); test: LTEA_HepaRG_GADD45B: Life Technologies and Expression Analysis (LTEA) Assay for growth arrest and DNA damage 45 (GADD45B) using HepaRG (AID 2283461); settings: mRNA level, 48 h; actives raise or lower the signal
Procedure, shortened: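 qRT-PCR read-out (Fluidigm TaqMan, housekeeping-normalized) of mRNA change in human HepaRG cells after 48 h chemical exposure; 8-point curve, top 100 uM, half-log steps, 0.5% DMSO vehicle; gain or loss fitted relative to DMSO baseline.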

[8] = read-out: ABC Transporter (ABCC3), ABCC3 (gene 8714); test: LTEA_HepaRG_ABCC3: Life Technologies and Expression Analysis (LTEA) Assay for ABC Transporter (ABCC3) using HepaRG (AID 2283462); settings: mRNA level, 48 h; actives raise or lower the signal
Procedure, shortened: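 qRT-PCR read-out of ABCC3 transcript, normalized to three housekeeping genes (ACTB, GAPDH, POLR2A), after 48 h chemical exposure of human HepaRG cells. Eight half-log concentrations, highest 100 uM, in 0.5% DMSO; gain or loss fitted relative to DMSO baseline.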

[9] = read-out: ABC Transporter (ABCB11), ABCB11 (gene 8647); test: LTEA_HepaRG_ABCB11: Life Technologies and Expression Analysis (LTEA) Assay for ABC Transporter (ABCB11) using HepaRG (AID 2283463); settings: mRNA level, 48 h; actives raise or lower the signal
Procedure, shortened: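 Differentiated human HepaRG cells in serum-free induction medium, dosed in duplicate for 48 h. Eight-point half-log series from 100 uM in 0.5% DMSO; ABCB11 mRNA by qRT-PCR, normalized to ACTB, GAPDH, POLR2A, fitted bidirectionally versus DMSO.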

[10] = read-out: ABC Transporter (ABCC2), ABCC2 (gene 1244); test: LTEA_HepaRG_ABCC2: Life Technologies and Expression Analysis (LTEA) Assay for ABC Transporter (ABCC2) using HepaRG (AID 2283464); settings: mRNA level, 48 h; actives raise or lower the signal
Procedure, shortened: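 qRT-PCR (TaqMan, Fluidigm array) read-out of ABCC2 mRNA, normalized to three housekeeping genes. Differentiated HepaRG cells were treated 48 h in serum-free induction medium with 8-point half-log series from 100 uM in 0.5% DMSO; curves fitted bidirectionally relative to DMSO.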

[11] = read-out: Broad substrate specificity ATP-binding cassette transporter ABCG2 (Homo sapiens) (UniProt Q9UNQ0); test: LTEA_HepaRG_ABCG2: Life Technologies and Expression Analysis (LTEA) Assay for ABC Transporter (ABCG2) using HepaRG (AID 2283465); settings: mRNA level, 48 h; actives raise or lower the signal
Procedure, shortened: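 Differentiated HepaRG cells were exposed for 48 h in serum-free induction medium to 8 half-log concentrations, top 100 uM, in 0.5% DMSO. ABCG2 mRNA was measured by qRT-PCR, normalized to ACTB, GAPDH and POLR2A, with bidirectional fitting versus DMSO.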

[12] = read-out: ATP-citrate lyase (ACLY), ACLY (gene 47); test: LTEA_HepaRG_ACLY: Life Technologies and Expression Analysis (LTEA) Assay for ATP-citrate lyase (ACLY) using HepaRG (AID 2283466); settings: mRNA level, 48 h; actives raise or lower the signal
Procedure, shortened: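 Differentiated HepaRG cells exposed 48 h in serum-free induction medium to eight half-log concentrations up to 100 uM in 0.5% DMSO, duplicates. Transcript measured by Fluidigm TaqMan qRT-PCR, normalized to ACTB, GAPDH, POLR2A; bidirectional fit versus DMSO.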

[13] = read-out: Alkaline Phosphatase, Placental (ALPP) gene, ALPP (gene 250); test: LTEA_HepaRG_ALPP: Life Technologies and Expression Analysis (LTEA) Assay for Alkaline Phosphatase, Placental (ALPP) gene using HepaRG (AID 2283468); settings: mRNA level, 48 h; actives raise or lower the signal
Procedure, shortened: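 qRT-PCR readout of ALPP mRNA (Fluidigm TaqMan), normalized to ACTB/GAPDH/POLR2A, after 48 h chemical exposure of HepaRG cells; 8-point half-log series, top 100 uM, 0.5% DMSO vehicle. Bidirectional curve fit versus DMSO baseline.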

[14] = read-out: Bcl-2 (BAD) gene, BAD (gene 572); test: LTEA_HepaRG_BAD: Life Technologies and Expression Analysis (LTEA) Assay for Bcl-2 (BAD) gene using HepaRG (AID 2283469); settings: mRNA level, 48 h; actives raise or lower the signal
Procedure, shortened: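 Differentiated HepaRG cells were exposed in duplicate in 0.5% DMSO for 48 h to eight-point half-log concentrations up to 100 uM. BAD mRNA was measured by Fluidigm TaqMan qRT-PCR, normalized to ACTB, GAPDH and POLR2A, and fitted bidirectionally against DMSO.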

[15] = read-out: Bcl-2 (BAX) gene, BAX (gene 581); test: LTEA_HepaRG_BAX: Life Technologies and Expression Analysis (LTEA) Assay for Bcl-2 (BAX) gene using HepaRG (AID 2283470); settings: mRNA level, 48 h; actives raise or lower the signal
Procedure, shortened: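 Differentiated HepaRG cells exposed 48 h in serum-free induction medium, eight half-log concentrations from 100 uM, in duplicate, 0.5% DMSO vehicle. BAX mRNA by TaqMan qRT-PCR, normalised to ACTB, GAPDH and POLR2A.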

[16] = read-out: adenosine kinase (ADK) gene, ADK (gene 132); test: LTEA_HepaRG_ADK: Life Technologies and Expression Analysis (LTEA) Assay for adenosine kinase (ADK) gene using HepaRG (AID 2283471); settings: mRNA level, 48 h; actives raise or lower the signal
Procedure, shortened: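 HepaRG (human liver), 48 h chemical exposure, 8-pt half-log series, top 100 uM, 0.5% DMSO vehicle. Readout: ADK mRNA by qRT-PCR vs housekeeping genes; bidirectional curve fit relative to DMSO baseline.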

[17] = read-out: Alpha-fetoprotein (AFP) gene, AFP (gene 174); test: LTEA_HepaRG_AFP: Life Technologies and Expression Analysis (LTEA) Assay for Alpha-fetoprotein (AFP) gene using HepaRG (AID 2283472); settings: mRNA level, 48 h; actives raise or lower the signal
Procedure, shortened: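 Differentiated human HepaRG cells exposed 48 h in serum-free induction medium, 8-point half-log series from 100 uM in 0.5% DMSO, duplicate. AFP mRNA by qRT-PCR, normalized to ACTB, GAPDH, POLR2A; bidirectional fit vs DMSO.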

[18] = read-out: Apolipoprotein A-V (APOA5) gene, APOA5 (gene 116519); test: LTEA_HepaRG_APOA5: Life Technologies and Expression Analysis (LTEA) Assay for Apolipoprotein A-V (APOA5) gene using HepaRG (AID 2283474); settings: mRNA level, 48 h; actives raise or lower the signal
Procedure, shortened: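 HepaRG, 48 h chemical exposure in serum-free induction medium, 8-pt half-log series (top 100 uM), 0.5% DMSO vehicle, duplicates. Readout: APOA5 mRNA by qRT-PCR, housekeeping-normalized; bidirectional fit vs DMSO baseline.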

[19] = read-out: BCL2L11 (gene 10018); test: LTEA_HepaRG_BCL2L11: Life Technologies and Expression Analysis (LTEA) Assay for Bcl-2 (BCL2L11) gene using HepaRG (AID 2283473); settings: mRNA level, 48 h; actives raise or lower the signal
Procedure, shortened: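 HepaRG, 48 h exposure, 8-pt half-log series from 100 uM in 0.5% DMSO, duplicates; qRT-PCR (Fluidigm TaqMan) for BCL2L11, housekeeping-normalized; bidirectional curve fit relative to DMSO baseline.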

[20] = read-out: Peroxisomal acyl-coenzyme A oxidase 1 (ACOX1) gene, ACOX1 (gene 51); test: LTEA_HepaRG_ACOX1: Life Technologies and Expression Analysis (LTEA) Assay for Peroxisomal acyl-coenzyme A oxidase 1 (ACOX1) gene using HepaRG (AID 2283467); settings: mRNA level, 48 h; actives raise or lower the signal
Procedure, shortened: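 HepaRG cells, plated 48 h then switched to serum-free induction medium, were exposed in duplicate for 48 h to 8-point half-log concentrations up to 100 uM in 0.5% DMSO. ACOX1 mRNA was measured by qRT-PCR, normalized to ACTB/GAPDH/POLR2A, and fitted bidirectionally versus DMSO.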

Measured: AC50

Sequence of Broad substrate specificity ATP-binding cassette transporter ABCG2 (Homo sapiens) (Q9UNQ0 whole entry, looked up): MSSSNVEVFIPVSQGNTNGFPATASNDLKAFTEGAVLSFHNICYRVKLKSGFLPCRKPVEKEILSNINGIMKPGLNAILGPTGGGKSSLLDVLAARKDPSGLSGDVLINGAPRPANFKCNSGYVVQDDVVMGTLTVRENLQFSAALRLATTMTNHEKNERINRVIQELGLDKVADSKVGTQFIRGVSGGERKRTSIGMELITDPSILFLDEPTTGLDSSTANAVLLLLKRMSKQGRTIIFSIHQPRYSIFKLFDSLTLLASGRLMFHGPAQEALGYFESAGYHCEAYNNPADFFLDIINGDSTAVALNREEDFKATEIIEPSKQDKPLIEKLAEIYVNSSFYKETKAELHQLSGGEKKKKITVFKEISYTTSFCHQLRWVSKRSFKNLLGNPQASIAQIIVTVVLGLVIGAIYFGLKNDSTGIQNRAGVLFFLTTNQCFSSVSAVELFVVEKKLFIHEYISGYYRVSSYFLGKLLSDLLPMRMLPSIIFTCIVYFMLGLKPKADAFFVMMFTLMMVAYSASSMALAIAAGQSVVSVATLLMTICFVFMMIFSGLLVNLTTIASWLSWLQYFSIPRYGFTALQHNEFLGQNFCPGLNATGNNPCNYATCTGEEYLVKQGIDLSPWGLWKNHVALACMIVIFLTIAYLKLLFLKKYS

Oc1ccc2c(c1)-c1ccccc1C2
active: [3] 38.5 µM | [9] 25.1 µM
not listed: [19] | [20]
inactive: all other assays above

Cc1ccc(N)cc1O
active: [9] 50 µM
not listed: [20]
inactive: all other assays above

CCNc1ccccc1
not listed: [3] | [14] | [19]
inactive: all other assays above

CC1=CC(=O)CC(C)(C)C1
not listed: [3] | [14] | [19]
inactive: all other assays above

CCCCC(CC)COC(=O)c1ccc(C(=O)OCC(CC)CCCC)cc1 (centres undefined)
not listed: [3] | [19]
inactive: all other assays above

CCOc1cccc(-n2cc(C(=O)N3CCN(c4cc(C(=O)O)c5ccccc5c4)CC3)nc2-c2ccc(C)cc2)c1
active: [1] 84 µM | [2] 80.5 µM | [4] 13.4 µM | [5] 77.2 µM | [6] 78.6 µM | [9] 35.5 µM | [10] 77.1 µM | [11] 85.6 µM | [12] 86.6 µM | [20] 70.1 µM | [13] 24.1 µM | [15] 12.5 µM | [16] 82.9 µM | [17] 29.8 µM | [19] 87.8 µM | [18] 64.2 µM
inactive: [3] | [7] | [8] | [14]
